HCMV antiviral – qHTS Assay for inhibitors of the human cytomegalovirus (HCMV) | 4.5% of 410,000 active | HFF cells, HCMV-luciferase reporter, 72 h; hits give low values | activity change, negative = inhibition, % at 57.5 µM; in the data active = activity change below about -60%; inconclusive = no clear call, values can overlap the other calls; inactive = above about -39%
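Two-dose cell screen: HFF monolayers treated with compounds and infected with luciferase-expressing HCMV at 1 PFU/cell, 72 h at 37C, then lysed for luciferase measurement.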
HCV inhibitor – qHTS Assay for Inhibitors of Hepatitis C Virus (HCV) | Huh7.5.1 HCVcc-Cre infection, luciferase reporter, 44 h | Potency, µM (highest dose often 41.8 µM), without a hit: at the highest dose activity change, negative = inhibition, usual class: inhibitors | 3.4% of 340,000 active; also: potency is read from the fitted curve at half-maximal effect
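Reporter virus HCVcc-Cre (~0.5 moi) infects cells exposed to compound; seeding density 1,000 cells/well with 4 h settling beforehand. Luminescence, 15 sec read, taken 44 h post-infection following a 15 min RT substrate incubation.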
Pf growth 96h – Primary qHTS for delayed death inhibitors of the malarial parasite plastid, 96 hour incubation; AID 504834, 2011; Potency, µM (highest dose often 28.7 µM), inactives show at the highest dose activity change, negative = inhibition, actives largely listed as inhibitors; P. falciparum luciferase reporter growth, 96 h; 6.9% of 320,000 active; also: potency is read from the fitted curve at half-maximal effect
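Erythrocytes infected with luciferase-expressing P. falciparum were dispensed at 2% hematocrit and 0.05% parasitemia (final), then incubated with compounds 96 hours at 37 C in 5% CO2. Luminescence after detection reagent addition reported growth.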
Pf growth 48h – Primary qHTS for delayed death inhibitors of the malarial parasite plastid, 48 hour incubation; P. falciparum luciferase growth in erythrocytes, 48 h; Potency, µM (titrated, usually from 28.7 µM), for inactives: at the highest dose activity change, negative = inhibition, most hits filed as inhibitors; 5.9% of 310,000 active; also: potency is read from the fitted curve at half-maximal effect
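Erythrocytes infected with P. falciparum carrying an integrated firefly luciferase reporter (2% hematocrit, 0.1% parasitemia final) were exposed to compounds in RPMI 1640 with 0.5% Albumax at 37 C, 5% CO2. Growth inhibition was scored as reduced luminescence.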
The depositor's hits bear a star; ! = a repeat was not active; [ ] = another dose, or the depositor's remark. In the library only some 13% were active in any assay of this set; here they are far more common. Unless noted, calls follow the shape of the dose curve; as a rule, active = well fitted inhibition curve with a large enough effect; inconclusive = small, poorly fitted or top-dose-only effect, or another doubt; inactive = no such curve, though single readings can be large or run the other way. % is scaled to controls: 0 for no effect and ±100 for the full control effect.

O=C(NC1CCCCC1)c1ccc(CSc2nc3cccnc3n2Cc2cccc(F)c2)cc1 was read as HCMV antiviral -36.2.
COC(=O)c1c(C)oc2c1cc(NS(=O)(=O)c1c(C)cc(C)cc1C)c1ccccc12 was read as HCMV antiviral 9.3.
`COc1ccc(S(=O)(=O)N2CCC(C(=O)Nc3ccc(F)cc3)CC2)c2cccnc12` gave HCMV antiviral -31.3, HCV inhibitor inconclusive, Pf growth 96h 0.3% and Pf growth 48h 1.04µM*.
Screening Cc1ccccc1-n1c(C)cc(/C=C(\C#N)C(=O)NCC2CCCO2)c1C (centres undefined) returned HCMV antiviral inconclusive, HCV inhibitor -17.0%, Pf growth 96h 8.28µM* and Pf growth 48h -77.5%.
COc1ccc(C)cc1NC(=O)c1sc2nc(-c3ccc(F)cc3)cn2c1C was read as HCMV antiviral -14.8.
For CCOC(=O)N/N=C/c1cc(C)n(-c2ccccc2)c1C the results were HCMV antiviral 9.2, HCV inhibitor inconclusive, Pf growth 96h inconclusive and Pf growth 48h inconclusive.
For CCNC(=S)Nc1sc2c(c1C#N)CCC(C)C2 (centres undefined) the results were HCMV antiviral 15.7, HCV inhibitor inconclusive, Pf growth 96h 5.86µM* and Pf growth 48h inconclusive.
`CCOC(=O)c1ccc(NC(=O)c2c(-c3c(F)cccc3Cl)noc2C)cc1` gave HCMV antiviral -5.7.
`CC1CCCCN1CCCNC(=O)Cn1ncc2c3ccccc3n(Cc3ccccc3F)c2c1=O` (centres undefined) gave HCMV antiviral -74.5*.
Screening COCCNc1nc(-c2ccc(OC)cc2)c(-c2ccc(OC)cc2)s1 returned HCMV antiviral -68.9*, HCV inhibitor inconclusive, Pf growth 96h inconclusive and Pf growth 48h 0.0%.
CCCn1c2ccccc2c2cnn(CC(=O)NCCc3ccc(S(N)(=O)=O)cc3)c(=O)c21 was read as HCMV antiviral 16.1.
For CN1CCN(S(=O)(=O)c2ccc(NC(=O)c3ccc([N+](=O)[O-])cc3)cc2)CC1 the results were HCMV antiviral -61.8* and HCV inhibitor 6.7%.
`O=C(COc1ccc([N+](=O)[O-])cc1)Nc1nc(-c2ccccn2)cs1` gave HCMV antiviral -71.4*, HCV inhibitor 10µM*, Pf growth 96h 6.57µM* and Pf growth 48h 9.28µM*.
CSCCC(c1nc2ccccc2[nH]1)n1c(=O)c(-c2ccco2)nc2ccccc21 (centres undefined) was read as HCMV antiviral 16.1.
`COc1cc(/C=C/C(=O)OCC(=O)Nc2ccc(S(=O)(=O)N3CCCC3)cc2)ccc1O` gave HCMV antiviral -23.8, HCV inhibitor inconclusive, Pf growth 96h 9.28µM* and Pf growth 48h inconclusive.
CC(=O)c1ccc(-c2ccc(C(=O)Nc3nc(-c4ccccn4)cs3)o2)cc1 was read as HCMV antiviral 83.8 and HCV inhibitor 2.51µM*.
Screening C=CCN1C[C@H](COC(=O)CSc2ccccc2)Oc2cccc(F)c2S1(=O)=O returned HCMV antiviral 0.8.
For COc1ccc(NC(=O)c2c(C)oc3ccc(O)c(CN4CCCCCC4)c23)cc1 the results were HCMV antiviral -67.3*.
Screening COc1ccccc1NC(=O)N1CCC(CN2CCc3ccccc3C2)CC1 returned HCMV antiviral 18.6.
Screening COc1cccc(NC(=O)CSC2=C(C#N)C(c3ccco3)C3=C(CCCC3=O)N2)c1 (centres undefined) returned HCMV antiviral 46.0, HCV inhibitor inconclusive, Pf growth 96h 134.0% and Pf growth 48h -21.1%.
For CCN(CC)CCNC(=O)c1cc(-c2ccc(Br)s2)nc2ccccc12 the results were HCMV antiviral -93.6*!, HCV inhibitor 12.6µM* and Pf growth 96h 2.2%.
Cc1c(C(=O)N(Cc2ccc(Cl)cc2)C2CCS(=O)(=O)C2)oc2ccccc12 (centres undefined) was read as HCMV antiviral 2.0, HCV inhibitor -29.3%, Pf growth 96h 2.1% and Pf growth 48h 13.1µM*.
Screening COc1ccccc1N(C)c1cc2c(c3c1ccn3C)C1CCC2C1 (centres undefined) returned HCMV antiviral -88.7*.
Screening Cc1cccc(CCNC(=O)CCCOc2cc(=O)n(C)c3ccccc23)c1 returned HCMV antiviral 86.3, HCV inhibitor -29.2%, Pf growth 96h inconclusive and Pf growth 48h inconclusive.
`O=C1C2C3C=CC(C3)C2C(=O)N1c1cccc(N2C(=O)C3C4C=CC(C4)C3C2=O)n1` (centres undefined) gave HCMV antiviral 41.5, HCV inhibitor 10.5%, Pf growth 96h -8.5% and Pf growth 48h 6.0%.
`CS(=O)(=O)c1ccc(-c2nnn(CC(=O)N3CCCCC3)n2)cc1` gave HCMV antiviral -18.4, HCV inhibitor -5.4%, Pf growth 96h 11.7µM* and Pf growth 48h 1.9%.
O=c1ccc2cc(S(=O)(=O)Nc3ccc(F)c(Cl)c3)ccc2[nH]1 was read as HCMV antiviral 7.8.
For O=C(Nc1nc(-c2ccccn2)cs1)c1ccc(-c2ccccc2F)o1 the results were HCMV antiviral -70.2*, HCV inhibitor inconclusive, Pf growth 96h inconclusive and Pf growth 48h inconclusive.
For CCCCc1ccc(NC(=O)CSC2=C(C#N)C(c3ccco3)C3=C(CCCC3=O)N2)cc1 (centres undefined) the results were HCMV antiviral -32.0, HCV inhibitor inconclusive, Pf growth 96h inconclusive and Pf growth 48h 1.85µM*.
For Cc1ccc(C)c(-c2csc(NC(=O)c3cnccn3)n2)c1 the results were HCMV antiviral -4.8, HCV inhibitor -2.1%, Pf growth 96h 11.7µM* and Pf growth 48h inconclusive.
Screening CC(C)(C)n1nnnc1CN(Cc1ccc(F)cc1)Cc1ccco1 returned HCMV antiviral 28.5, HCV inhibitor 2.1%, Pf growth 96h inconclusive and Pf growth 48h inconclusive.
O=C(Cn1nc(-c2ccccc2)nc(Cc2ccccc2)c1=O)Nc1ccccc1 was read as HCMV antiviral -8.3.
O=C1c2ccccc2CN1c1ccccc1 was read as HCMV antiviral 74.7, HCV inhibitor 6.0%, Pf growth 96h 4.15µM* and Pf growth 48h 95.9%.
For CCc1cccc2c(C(=O)C(NCCCOC)c3ccccc3)c[nH]c12 (centres undefined) the results were HCMV antiviral 7.6, HCV inhibitor 11.2µM*, Pf growth 96h -27.1% and Pf growth 48h inconclusive.
Cc1ccc(S(=O)(=O)c2cn(CC(=O)Nc3ccccc3C)c3cc4c(cc3c2=O)OCO4)cc1 was read as HCMV antiviral 3.3.
O=C(Nc1nc(-c2ccccn2)cs1)c1ccc2c(c1)OCCO2 was read as HCMV antiviral -26.8, HCV inhibitor inconclusive, Pf growth 96h inconclusive and Pf growth 48h 220.4%.
CCOC(=O)N1CCN(C(=O)Nc2sc3nc4n(c(=O)c3c2C)CCC(C)CC4)CC1 (centres undefined) was read as HCMV antiviral -2.7, HCV inhibitor inconclusive, Pf growth 96h 13.1µM* and Pf growth 48h 11.7µM*.

Screening results as filed in PubChem BioAssay.
